Data reported in PubChem BioAssay AID1159580 (chemical genetic matrix, 2015).
About 2,000 (36%) of roughly 5,500 compounds were called active. Inconclusive results (about 18%) are left out. No stated cut-off is given here; in the data, active means normalized growth mostly below about 0.91 (no sharp cut-off); inconclusive means no clear call, values can overlap the other calls; inactive means mostly above about 0.92. This is one part of the list.

Assay: chemical genetic growth profiling, strain panel (AID 1159580);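 further: tested at 20 µM; growth read once vehicle control cultures reached saturation at 30 °C; 1 = growth at the plate median or of vehicle wells; lower values mean less growth of the strain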
Conditions: S. cerevisiae deletion strains, growth OD
[1] = locus YAL021C, strain ccr4, active compounds read low
[2] = locus YAL026C, strain drs2, active compounds read low
[3] = locus YAL030W, strain snc1, active compounds read low
[4] = locus YBL061C, strain skt5, active compounds read low
[5] = locus YBR009C, strain hhf1, active compounds read low
[6] = locus YBR023C, strain chs3, active compounds read low
[7] = locus YBR171W, strain sec66, active compounds read low
[8] = locus YBR231C, strain swc5, active compounds read low
[9] = locus YBR279W, strain paf1, active compounds read low
[10] = locus YCL011C, strain gbp2, active compounds read low
[11] = locus YCL016C, strain dcc1, active compounds read low
[12] = locus YCL061C, strain MRC1, active compounds read low
[13] = locus YCL069W, strain vba3, active compounds read low
[14] = locus YCR088W, strain abp1, active compounds read low
[15] = locus YDL005C, strain med2, active compounds read low
[16] = locus YDL040C, strain nat1, active compounds read low
[17] = locus YDR001C, strain nth1, active compounds read low
[18] = locus YDR069C, strain doa4, active compounds read low
[19] = locus YDR137W, strain rgp1, active compounds read low
[20] = locus YDR159W, strain sac3, active compounds read low
[21] = locus YDR297W, strain sur2, active compounds read low
[22] = locus YDR334W, strain swr1, active compounds read low
[23] = locus YDR335W, strain msn5, active compounds read low
[24] = locus YDR392W, strain spt3, active compounds read low
[25] = locus YEL003W, strain gim4, active compounds read low
[26] = locus YEL037C, strain rad23, active compounds read low
[27] = locus YEL061C, strain CIN8 (second series), active compounds read low
[28] = locus YER015W, strain faa2, active compounds read low
[29] = locus YER016W, strain bim1, active compounds read low
[30] = locus YER111C, strain swi4, active compounds read low
[31] = locus YER155C, strain BEM2 (second series), active compounds read low
[32] = locus YFR010W, strain ubp6, active compounds read low
[33] = locus YGL167C, strain pmr1, active compounds read low
[34] = locus YGL173C, strain kem1, active compounds read low
[35] = locus YGL227W, strain vid30, active compounds read low
[36] = locus YGL240W, strain doc1, active compounds read low
[37] = locus YGL253W, strain hxk2, active compounds read low
[38] = locus YHR013C, strain ard1, active compounds read low
[39] = locus YHR027C, strain rpn1, active compounds read low
[40] = locus YHR030C, strain SLT2, active compounds read low
[41] = locus YHR079C, strain IRE1, active compounds read low
[42] = locus YHR142W, strain chs7, active compounds read low
[43] = locus YJL092W, strain hpr5, active compounds read low
[44] = locus YJL095W, strain BCK1 (second series), active compounds read low
[45] = locus YJL095W, strain BCK1, active compounds read low
[46] = locus YJL115W, strain asf1, active compounds read low
[47] = locus YJL129C, strain trk1, active compounds read low
[48] = locus YJL154C, strain vps35, active compounds read low
[49] = locus YJL164C, strain tpk1, active compounds read low
[50] = locus YJL166W, strain qcr8, active compounds read low
[51] = locus YJL187C, strain SWE1, active compounds read low
[52] = locus YJR066W, strain TOR1, active compounds read low
[53] = locus YKL160W, strain elf1, active compounds read low
[54] = locus YKR026C, strain gcn3, active compounds read low
[55] = locus YKR091W, strain srl3, active compounds read low
[56] = locus YLL001W, strain dnm1, active compounds read low
[57] = locus YLL026W, active compounds read low
[58] = locus YLL041C, strain sdh2, active compounds read low
[59] = locus YLR027C, strain aat2, active compounds read low
[60] = locus YLR113W, strain HOG1, active compounds read low
[61] = locus YLR221C, strain rsa3, active compounds read low
[62] = locus YLR258W, strain gsy2, active compounds read low
[63] = locus YLR262C, strain YPT6 (second series), active compounds read low
[64] = locus YLR320W, strain mms22, active compounds read low
[65] = locus YLR342W, strain FKS1, active compounds read low
[66] = locus YLR357W, strain rsc2, active compounds read low
[67] = locus YLR370C, strain arc18, active compounds read low
[68] = locus YLR384C, strain iki3, active compounds read low
[69] = locus YML120C, strain ndi1, active compounds read low
[70] = locus YMR058W, strain fet3, active compounds read low
[71] = locus YMR125W, strain sto1, active compounds read low
[72] = locus YMR129W, active compounds read low
[73] = locus YMR205C, strain PFK2, active compounds read low
[74] = locus YMR231W, strain pep5, active compounds read low
[75] = locus YNL071W, strain lat1, active compounds read low
[76] = locus YNL183C, strain NPR1, active compounds read low
[77] = locus YNL209W, strain ssb2, active compounds read low
[78] = locus YNL248C, strain rpa49, active compounds read low
[79] = locus YNL322C, strain KRE1 (second series), active compounds read low
[80] = locus YNR049C, strain mso1, active compounds read low
[81] = locus YOR001W, strain rrp6, active compounds read low
[82] = locus YOR070C, strain gyp1, active compounds read low
[83] = locus YOR080W, strain dia2, active compounds read low
[84] = locus YOR083W, strain WHI5, active compounds read low
[85] = locus YOR106W, strain vam3, active compounds read low
[86] = locus YOR231W, strain MKK1, active compounds read low
[87] = locus YOR265W, strain rbl2, active compounds read low
[88] = locus YOR270C, strain vph1, active compounds read low
[89] = locus YOR290C, strain snf2, active compounds read low
[90] = locus YPL051W, strain arl3, active compounds read low
[91] = locus YPL078C, strain atp4, active compounds read low
[92] = locus YPL106C, strain sse1, active compounds read low
[93] = locus YPL240C, strain hsp82, active compounds read low
[94] = locus YPL256C, strain CLN2, active compounds read low

Measured: normalized growth

O=c1cc(-c2ccc(O)cc2)oc2cc(O)cc(O)c12
inactive: [1] 0.995 | [2] 0.978 | [3] 0.99 | locus YAL040C, strain CLN3, active compounds read low 0.976 | [4] 1 | [5] 1.01 | [6] 0.993 | [7] 0.997 | [8] 1 | [9] 0.994 | [10] 0.999 | [11] 0.998 | [12] 1.01 | [13] 0.989 | [14] 0.987 | [15] 0.995 | [16] 0.99 | [17] 0.981 | [18] 0.966 | [19] 1.04 | [20] 0.975 | locus YDR195W, strain ref2 0.955 | [21] 0.993 | [22] 0.98 | [23] 0.996 | locus YDR363W, strain ESC2, active compounds read low 0.998 | [24] 0.922 | [25] 0.997 | [26] 0.981 | [27] 0.985 | locus YER002W, strain NOP16, active compounds read low 0.987 | [28] 0.986 | [29] 0.98 | [30] 0.989 | [31] 0.975 | [32] 0.966 | [33] 0.974 | [34] 1 | [35] 0.989 | [36] 1 | [37] 0.973 | locus YGR229C, strain SMI1, active compounds read low 1.01 | [38] 1.01 | [39] 0.997 | [40] 1.02 | [41] 0.996 | [42] 0.98 | [43] 0.988 | [44] 0.996 | [45] 1.02 | [46] 0.978 | [47] 0.995 | [48] 0.977 | [49] 1.03 | [50] 1.01 | [51] 0.998 | [52] 0.954 | [53] 1.01 | [54] 0.972 | [55] 0.985 | [56] 1.03 | [57] 0.993 | [58] 0.997 | [59] 0.998 | [60] 0.95 | [61] 0.992 | [62] 1 | [63] 1.05 | [64] 1.01 | [65] 0.993 | [66] 0.918 | [67] 0.981 | [68] 0.98 | [69] 0.984 | [70] 0.97 | [71] 0.973 | [72] 0.989 | [73] 1.03 | [74] 0.996 | [75] 0.993 | locus YNL175C, strain NOP13, active compounds read low 1.01 | [76] 0.943 | locus YNL197C, strain WHI3, active compounds read low 0.981 | [77] 0.998 | locus YNL224C, strain SQS1, active compounds read low 0.982 | [78] 0.989 | [79] 0.977 | [80] 0.989 | [81] 1 | [82] 1 | [83] 0.986 | locus YOR083W, strain WHI5 (second series), active compounds read low 0.954 | [84] 1.02 | [85] 0.999 | [86] 1.02 | [87] 0.998 | [88] 0.988 | [89] 0.96 | [90] 0.999 | [91] 1 | [92] 0.955 | [93] 0.995 | [94] 1.01

O=c1cc(-c2ccc(O)cc2)oc2cc(O)ccc12
inactive: [1] 0.967 | [2] 0.95 | [3] 0.959 | [4] 0.967 | [5] 0.929 | [6] 0.958 | [7] 0.981 | [8] 0.974 | [9] 0.974 | [10] 0.948 | [11] 0.976 | [12] 0.976 | [13] 0.969 | [14] 0.957 | [15] 0.963 | [16] 0.968 | [17] 0.96 | [18] 0.949 | [19] 0.925 | [20] 0.866 | locus YDR195W, strain ref2 0.963 | [21] 0.966 | [22] 0.954 | [23] 0.984 | [24] 0.853 | [25] 0.972 | [26] 0.952 | [27] 0.949 | [28] 0.973 | [29] 0.976 | [30] 0.961 | [31] 0.897 | [32] 0.941 | [33] 0.945 | [34] 0.972 | [35] 0.941 | [36] 0.958 | [37] 0.98 | [38] 0.925 | [39] 0.957 | [40] 0.948 | [41] 0.935 | [42] 0.935 | [43] 0.97 | [44] 0.968 | [45] 0.969 | [46] 0.968 | [47] 0.915 | [48] 0.975 | [49] 0.962 | [50] 0.969 | [51] 0.964 | [52] 0.938 | [53] 0.973 | [54] 0.945 | [55] 0.964 | [56] 0.958 | [57] 0.96 | [58] 0.976 | [59] 0.953 | [60] 0.918 | [61] 0.974 | [62] 0.956 | [63] 0.926 | [64] 0.937 | [65] 0.954 | [66] 0.944 | [67] 0.948 | [68] 0.961 | [69] 0.948 | [70] 0.965 | [71] 0.941 | [72] 0.966 | [73] 0.922 | [74] 0.966 | [75] 0.972 | [76] 0.924 | [77] 0.973 | [78] 0.971 | [79] 0.956 | [80] 0.964 | [81] 0.979 | [82] 0.971 | [83] 0.968 | [84] 0.982 | [85] 0.946 | [86] 0.942 | [87] 0.975 | [88] 0.833 | [89] 0.921 | [90] 0.984 | [91] 0.963 | [92] 0.937 | [93] 0.955 | [94] 0.944
